# Reference: PubChem BioAssay (NCATS)
# Inconclusive results are not listed. Active and inactive are the calls of the source. Calls follow the shape of the dose curve; as a rule, active = well fitted inhibition curve with a large enough effect; inconclusive = small, poorly fitted or top-dose-only effect; inactive = flat fitted curve, though single readings scatter.
# Assay: Drug repurposing screens with cells derived from glioblastoma tumor samples (AID 1345199); also: nearly all actives have a fitted effect of over 40% in size
# Conditions: GBM patient neurospheres viability, ATP luminescence, 48 h
# Procedure: CD133+ cells were isolated from GBM patient biopsies and cultured as neurospheres. Neurospheres from four patients were used to screen the NCATS pharmaceutical collection (NPC) library of approved drugs and bioactive compounds. […] The neurospheres were incubated with drugs for 48 hours in 1536-well format, then assayed with an ATP content cell viability assay. […] These hits were cherry picked to confirm activity in the four original GBM lines screened plus three other slower growing GMB lines (unable to yield enough cells for a full primary screen). Variable activities of the confirmed primary hits in the different GBM patient lines were observed. The patient line 206 responded to the greatest number of compounds and line 923 responded to the least amount of active compounds.
# [1] = at 45.9 µM (top of the series), tumour line B
# [2] = at 45.9 µM (top of the series), tumour line D
# [3] = at 46.1 µM (top of the series), tumour line C
# [4] = at 46 µM (top of the series), tumour line A
# % is scaled to controls: 0 for no effect and ±100 for the full control effect; potency is read from the fitted curve at half-maximal effect.
SMILES,"activity, negative = cell killing [1]","activity, negative = cell killing [2]","activity, negative = cell killing [3]","activity, negative = cell killing [4]",Potency (tumour line A)
O=C(OCC1(COC(=O)c2cccnc2)CCCC(COC(=O)c2cccnc2)(COC(=O)c2cccnc2)C1O)c1cccnc1,-11.6% (inactive),-18.7% (inactive),2.18% (inactive),–,–
COc1cc(NS(=O)(=O)c2ccc(N)cc2)nc(C)n1,-1.01% (inactive),-8.58% (inactive),5.24% (inactive),-28.7% (inactive),–
C=CC[N+]1([C@H]2C[C@H]3[C@@H]4CC[C@H]5C[C@H](OC(C)=O)[C@@H](N6CCCCC6)C[C@]5(C)[C@H]4CC[C@]3(C)[C@H]2OC(=O)CC)CCCCC1,-10% (inactive),-23% (inactive),-14.4% (inactive),–,6.31 µM (active)
CC(=O)N[C@@H](CCC(N)=O)C(=O)O,-17.6% (inactive),-7.79% (inactive),-4.41% (inactive),–,–
C=CCOc1cc(Cl)ccc1C(=O)NCCN(CC)CC,-22.9% (inactive),–,2.19% (inactive),–,10 µM (active)
O=C(CO)[C@@H](O)[C@H](O)[C@@H](O)CO,4.08% (inactive),-8.89% (inactive),8.07% (inactive),-12.2% (inactive),–
O=C(O)Cc1ccccc1Oc1ccc(Cl)cc1Cl,-7.43% (inactive),-9.2% (inactive),1.53% (inactive),–,–
CN1CCC(=C2c3ccccc3CCc3cccnc32)CC1,-11.9% (inactive),-28.7% (inactive),-24% (inactive),–,11.2 µM (active)
CCCCC/C=C\C/C=C\CCCCCCCC(=O)NC(C)c1ccccc1 (stereo not given),-3.69% (inactive),-27.1% (inactive),-9.18% (inactive),–,11.2 µM (active)
CN1[C@@H]2CC[C@H]1CC(NC(=O)n1c(=O)[nH]c3ccccc31)C2 (stereo not given in full),3.71% (inactive),-10.2% (inactive),9.49% (inactive),–,28.2 µM (active)
Nc1ncnc2nc[nH]c12,11.8% (inactive),4.13% (inactive),8.85% (inactive),-8.57% (inactive),–
